# In publication PMC5540273 (PLoS ONE, 2017):
# Tested on: FGFR3
# Details: concentration: 1 μM,replicates: in singlicate; n = 1
# 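Further: KINOMEscan kinase panel screen.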
row,Compound,%Inh [%]
1,COc1ccc(Nc2nccc(N3CCC(NC(=O)c4cccc(C#N)c4)C3)n2)cc1 (centres unmarked) [GSK1379730],4
2,C[C@@H](Oc1cc(-n2cnc3cc(-c4cnn(C)c4)ccc32)sc1C(N)=O)c1ccccc1Cl [GSK580432],92.7
3,O=C(Nc1n[nH]c2cc(-c3ccco3)ccc12)C1CC1 [SB-737447],6
4,COC(=O)Nc1nc2cc(Oc3ccc(NC(=O)Nc4cc(C(F)(F)F)ccc4Cl)cc3)ccc2[nH]1.Cl [GW697465],95.8
5,Cc1cccc2c(-c3ccncc3)c(-c3ccc(F)cc3)nn12.Cl [GW461487],4
6,O=c1[nH]cc(-c2ccc(O)cc2)c2sc(-c3ccncc3)cc12 [GSK1033723],16
7,COc1cccc(CNC(=O)NC2CCN(c3ccnc(Nc4cc(OC)c(OC)c(OC)c4)n3)C2)c1 (centres unmarked) [GSK1379765],23
8,COc1cccc(OC)c1C(=O)Nc1cccc(-c2nn3ccccc3c2-c2ccnc(Nc3cccc(F)c3)n2)c1 [GSK361065],0
9,CC(=O)Nc1nc2cnc(Nc3cc(NC(=O)c4cccc(CC(C)(C)C#N)c4)ccc3C)nc2s1,4
10,CC(C)S(=O)(=O)N1CCN(Cc2ccc3c(c2)nc(NC(=O)c2ccsc2)n3C[C@H](O)c2ccccc2)CC1 [GW635815],0
11,Cc1ccc(Nc2ccnc(Nc3ccc4c(c3)CS(=O)(=O)C4)n2)cc1O.Cl [GW579362],73
12,Cc1nnc(-c2ccc3occ(-c4ccc(S(C)=O)cc4)c3n2)o1 (centres unmarked),0
13,O=C(Nc1cccc(C(F)(F)F)c1)c1cccc(Oc2ccc3nccn3n2)c1,5
14,CCCC(=O)Nc1n[nH]c2ncccc12 [SB-601436],0
15,C[C@@H]1CNc2c(sc3ccc4nc(-c5ccc(O)cc5)ccc4c23)C(=O)N1,12
16,COC(=O)c1cccc(NC(=O)NC2CCN(c3ccnc(NCc4ccc(F)cc4)n3)CC2)c1 [GSK1379860],11
17,CC(=O)Nc1ccc(-c2cc3ncnc(SCC(=O)O)c3s2)cc1,0
18,NC(=O)c1ccc(-c2cc3ncnc(SCC(=O)O)c3s2)cc1,0
19,C[C@@H]1CCN(C(=O)N2CCCC2)C[C@@H]1N(C)c1ncnc2[nH]ccc12,20

row,Compound,%Inh [%]
1,CCn1c(-c2nonc2N)nc2cncc(Br)c21 [SB-738004],24
2,Cc1ccc(CC(=O)N2CCc3cc(-c4cn(C)c5ncnc(N)c45)ccc32)cc1 [GSK2634758],2
3,Nc1nccc(-c2ccc3c(N)n[nH]c3c2)n1 [GSK1034945],0
4,COc1cccc(C2=C(Nc3cccc(Cl)c3)C(=O)NC2=O)c1 [SB-341556],29
5,Cc1n[nH]c2cc(Nc3ccnc(Nc4cccc(CN5CCOCC5)c4)n3)ccc12 [GW682569],32
6,Cl.Cl.NC[C@H](CC1CCCCC1)NC(=O)c1ccc(-c2ccnc3[nH]ccc23)s1 [GSK1581428],6
7,COc1cc2c(Nc3ccc(NC(=O)c4ccccc4)cc3)ncnc2cc1OCCCN1CCOCC1 [GSK301329],6
8,C[C@@H](Oc1cc(-n2cnc3ccc(-c4ccncc4)cc32)sc1C(N)=O)c1ccccc1Cl [GSK483724],29
9,NC(=O)Nc1sc(-c2ccc(F)cc2)cc1C(N)=O [GW789449],10
10,CN(c1ccc2c(c1)nc(NCc1ccc(F)cc1)n2C)c1ccnc(Nc2ccc(CS(C)(=O)=O)cc2)n1.Cl [GW813244],21
11,c1ccc(Oc2ccc(Nc3ccnc4ccc(-c5ccccn5)cc34)cc2)cc1 [GW407034],25
12,CS(=O)c1ccc(-c2coc3ccc(-c4n[nH]c(=O)o4)cc23)cc1 (centres unmarked),3
13,CCN1CCN(CCCC(=O)Nc2n[nH]c3nc(-c4ccc(O)cc4)c(Br)cc23)CC1 [SB-731579],0
14,CC(=O)c1c(-c2ccncc2)[nH]c(-c2ccncc2)c1C [GW493036],0
15,CSc1nccc(-c2c(-c3ccc(F)cc3)ncn2CCCN2CCOCC2)n1.Cl [SB-217146],0
16,CN1CCN(CCNc2nc3cc(Oc4ccc(NC(=O)Nc5cc(C(F)(F)F)ccc5F)cc4)ccc3[nH]2)CC1.Cl.Cl [GW768504],0
17,C[C@@H](Oc1cc(-n2cnc3cc(-c4ccncc4)ccc32)sc1C(N)=O)c1ccccc1Cl [GSK479719],71
18,O=C(Nc1cccc(Oc2ccc3nccn3n2)c1)Nc1cccc(C(F)(F)F)c1,0

# Tested on: FGFR4
# Details: concentration: 1 μM,replicates: in singlicate; n = 1
row,Compound,%Inh [%]
1,COc1ccc(Nc2nccc(N3CCC(NC(=O)c4cccc(C#N)c4)C3)n2)cc1 (centres unmarked) [GSK1379730],6
2,C[C@@H](Oc1cc(-n2cnc3cc(-c4cnn(C)c4)ccc32)sc1C(N)=O)c1ccccc1Cl [GSK580432],38
3,O=C(Nc1n[nH]c2cc(-c3ccco3)ccc12)C1CC1 [SB-737447],0
4,COC(=O)Nc1nc2cc(Oc3ccc(NC(=O)Nc4cc(C(F)(F)F)ccc4Cl)cc3)ccc2[nH]1.Cl [GW697465],1
5,Cc1cccc2c(-c3ccncc3)c(-c3ccc(F)cc3)nn12.Cl [GW461487],9
6,O=c1[nH]cc(-c2ccc(O)cc2)c2sc(-c3ccncc3)cc12 [GSK1033723],13
7,COc1cccc(CNC(=O)NC2CCN(c3ccnc(Nc4cc(OC)c(OC)c(OC)c4)n3)C2)c1 (centres unmarked) [GSK1379765],2
8,COc1cccc(OC)c1C(=O)Nc1cccc(-c2nn3ccccc3c2-c2ccnc(Nc3cccc(F)c3)n2)c1 [GSK361065],0
9,CC(=O)Nc1nc2cnc(Nc3cc(NC(=O)c4cccc(CC(C)(C)C#N)c4)ccc3C)nc2s1,0
10,CC(C)S(=O)(=O)N1CCN(Cc2ccc3c(c2)nc(NC(=O)c2ccsc2)n3C[C@H](O)c2ccccc2)CC1 [GW635815],8
11,Cc1ccc(Nc2ccnc(Nc3ccc4c(c3)CS(=O)(=O)C4)n2)cc1O.Cl [GW579362],41
12,Cc1nnc(-c2ccc3occ(-c4ccc(S(C)=O)cc4)c3n2)o1 (centres unmarked),0
13,O=C(Nc1cccc(C(F)(F)F)c1)c1cccc(Oc2ccc3nccn3n2)c1,6
14,CCCC(=O)Nc1n[nH]c2ncccc12 [SB-601436],0
15,C[C@@H]1CNc2c(sc3ccc4nc(-c5ccc(O)cc5)ccc4c23)C(=O)N1,31
16,COC(=O)c1cccc(NC(=O)NC2CCN(c3ccnc(NCc4ccc(F)cc4)n3)CC2)c1 [GSK1379860],0
17,CC(=O)Nc1ccc(-c2cc3ncnc(SCC(=O)O)c3s2)cc1,0
18,NC(=O)c1ccc(-c2cc3ncnc(SCC(=O)O)c3s2)cc1,0
19,C[C@@H]1CCN(C(=O)N2CCCC2)C[C@@H]1N(C)c1ncnc2[nH]ccc12,3

row,Compound,%Inh [%]
1,CCn1c(-c2nonc2N)nc2cncc(Br)c21 [SB-738004],2
2,Cc1ccc(CC(=O)N2CCc3cc(-c4cn(C)c5ncnc(N)c45)ccc32)cc1 [GSK2634758],0
3,Nc1nccc(-c2ccc3c(N)n[nH]c3c2)n1 [GSK1034945],12
4,COc1cccc(C2=C(Nc3cccc(Cl)c3)C(=O)NC2=O)c1 [SB-341556],15
5,Cc1n[nH]c2cc(Nc3ccnc(Nc4cccc(CN5CCOCC5)c4)n3)ccc12 [GW682569],0
6,Cl.Cl.NC[C@H](CC1CCCCC1)NC(=O)c1ccc(-c2ccnc3[nH]ccc23)s1 [GSK1581428],0
7,COc1cc2c(Nc3ccc(NC(=O)c4ccccc4)cc3)ncnc2cc1OCCCN1CCOCC1 [GSK301329],0
8,C[C@@H](Oc1cc(-n2cnc3ccc(-c4ccncc4)cc32)sc1C(N)=O)c1ccccc1Cl [GSK483724],15
9,NC(=O)Nc1sc(-c2ccc(F)cc2)cc1C(N)=O [GW789449],0
10,CN(c1ccc2c(c1)nc(NCc1ccc(F)cc1)n2C)c1ccnc(Nc2ccc(CS(C)(=O)=O)cc2)n1.Cl [GW813244],22
11,c1ccc(Oc2ccc(Nc3ccnc4ccc(-c5ccccn5)cc34)cc2)cc1 [GW407034],4
12,CS(=O)c1ccc(-c2coc3ccc(-c4n[nH]c(=O)o4)cc23)cc1 (centres unmarked),0
13,CCN1CCN(CCCC(=O)Nc2n[nH]c3nc(-c4ccc(O)cc4)c(Br)cc23)CC1 [SB-731579],0
14,CC(=O)c1c(-c2ccncc2)[nH]c(-c2ccncc2)c1C [GW493036],9
15,CSc1nccc(-c2c(-c3ccc(F)cc3)ncn2CCCN2CCOCC2)n1.Cl [SB-217146],0
16,CN1CCN(CCNc2nc3cc(Oc4ccc(NC(=O)Nc5cc(C(F)(F)F)ccc5F)cc4)ccc3[nH]2)CC1.Cl.Cl [GW768504],0
17,C[C@@H](Oc1cc(-n2cnc3cc(-c4ccncc4)ccc32)sc1C(N)=O)c1ccccc1Cl [GSK479719],34
18,O=C(Nc1cccc(Oc2ccc3nccn3n2)c1)Nc1cccc(C(F)(F)F)c1,0
